Over roughly 33,000 sequences, “E-score (-0.5 to 0.5)” has its median near -0.056; the highest 2% begin near 0.38. What follows is part of a selection rich in the highest values, with near analogues and random picks from the rest.
target: Stb4 (UniProt P50104); assay: PBM E-score (8-mer binding enrichment) (E-score (-0.5 to 0.5)); higher = stronger / more preferred TF binding; conditions: protein concentration: 200 nM; construct: GST-DNA-binding domain
Method: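 Universal 'all 10-mer' protein binding microarrays (Agilent AMADID 015681) probed with GST-tagged S. cerevisiae TFs (full-length or DBD) made by in vitro transcription/translation (PURExpress), about 100-200 nM. Bound TF was detected with fluorescent anti-GST. Each ungapped 8-mer (which stands for itself and its reverse complement) is scored by the PBM enrichment score (E-score), a modified Wilcoxon-Mann-Whitney statistic from -0.5 to +0.5, computed with the Universal PBM Analysis Suite. Scale: above 0.35 generally sequence-specific binding.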

UniProt P50104, sequence (P50104 whole entry, the tested form may be a part): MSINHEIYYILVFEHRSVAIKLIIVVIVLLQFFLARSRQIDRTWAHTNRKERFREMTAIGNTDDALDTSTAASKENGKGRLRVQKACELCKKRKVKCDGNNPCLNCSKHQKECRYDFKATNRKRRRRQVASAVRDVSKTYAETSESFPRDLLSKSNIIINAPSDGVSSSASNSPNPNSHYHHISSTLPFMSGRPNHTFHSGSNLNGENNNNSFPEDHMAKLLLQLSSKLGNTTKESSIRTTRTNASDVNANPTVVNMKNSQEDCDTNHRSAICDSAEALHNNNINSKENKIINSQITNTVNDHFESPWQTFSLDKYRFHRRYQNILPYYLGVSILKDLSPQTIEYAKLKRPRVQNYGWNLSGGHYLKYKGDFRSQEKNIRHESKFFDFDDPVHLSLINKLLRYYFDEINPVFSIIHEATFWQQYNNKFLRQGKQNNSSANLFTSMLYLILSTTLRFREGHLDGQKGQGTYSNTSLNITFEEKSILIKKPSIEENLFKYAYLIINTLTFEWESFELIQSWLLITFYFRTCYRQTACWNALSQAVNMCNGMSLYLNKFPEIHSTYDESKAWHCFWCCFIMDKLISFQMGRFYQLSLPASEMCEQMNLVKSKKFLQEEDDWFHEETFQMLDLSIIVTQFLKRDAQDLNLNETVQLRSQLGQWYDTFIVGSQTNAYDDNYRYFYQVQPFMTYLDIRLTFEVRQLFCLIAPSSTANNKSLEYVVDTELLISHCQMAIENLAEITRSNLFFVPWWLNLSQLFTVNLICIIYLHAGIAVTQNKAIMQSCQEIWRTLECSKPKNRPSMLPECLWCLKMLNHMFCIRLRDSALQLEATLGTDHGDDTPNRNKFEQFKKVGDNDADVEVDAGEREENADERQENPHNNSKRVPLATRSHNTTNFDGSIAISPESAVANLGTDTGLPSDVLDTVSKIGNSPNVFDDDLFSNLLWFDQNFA

Row | Sequence | PBM E-score
1 | AAGTTCCT | -0.00611
2 | CCGAGTCA | 0.381
3 | ATCTAACA | -0.00015
4 | ACGAATAC | -0.0867
5 | AAGGGGTC | -0.176
6 | CGGTAACA | 0.238
7 | AGCCGGGC | 0.166
8 | ATCTTCCA | -0.137
9 | TATACCGA | 0.383
10 | GGAGGATA | -0.0736
11 | ATCCTCGC | -0.0124
12 | ATGAGATC | -0.124
13 | TCCGCAGA | 0.0922
14 | CACAACCC | -0.0519
15 | AAAGACAT | -0.14
16 | AGCCGAGG | 0.437
17 | AGCTGATA | -0.047
18 | ATCCGACA | 0.442
19 | GAGCCCCC | -0.168
20 | AACTTGGC | -0.109
21 | CGCGGCGC | 0.106
22 | GATTCGCC | -0.0248
23 | CGAGCAGC | 0.15
24 | GCAGCCTA | -0.153
25 | CTTTTCAC | -0.191

Row | Sequence | PBM E-score
26 | AATCGGCC | 0.191
27 | CACATCCC | 0.187
28 | AGATGAAG | -0.0847
29 | ACCATCCC | 0.0842
30 | ACGTTTGC | -0.11
31 | GTTCGGCA | 0.418
32 | GAATGCGA | 0.0718
33 | TATTCGGA | 0.426
34 | CAAGAAAG | -0.0821
35 | GCGAATCC | -0.0095
36 | ATCCGAGG | 0.481
37 | ATTACCCC | 0.133
38 | CTTGCAGC | -0.153
39 | ATGGGCTA | -0.084
40 | GCAAAAAA | 0.137
41 | CACGAGAG | -0.136
42 | AAATCTCA | -0.0445
43 | ATCCGGGA | 0.368
44 | ACATCGGA | 0.346
45 | CCGGGCCC | 0.303
46 | ATTAGAGG | 6e-05
47 | CGGAACTC | 0.401
48 | ATTTCGCA | 0.0506
49 | TACCGAGA | 0.431
50 | AATACCAT | -0.115

Row | Sequence | PBM E-score
51 | GCGGGTCA | 0.0978
52 | GCCTCGGA | 0.444
53 | AGAGTTAC | -0.165
54 | AGTGCCGC | 0.123
55 | CCCAATGC | -0.17
56 | ACCGAGAT | 0.407
57 | GCTGGCAC | -0.224
58 | CACCCGAC | 0.384
59 | CCCGAATC | 0.397
60 | GTGTCGCA | -0.0287
61 | CCAGTCCG | 0.17
62 | GCCGGAAC | 0.428
63 | GTCAAAAC | -0.0364
64 | CCGGGATC | 0.384
65 | GTAGTCAC | -0.16
66 | CTACCGAA | 0.365
67 | CGTTCAGC | -0.00077
68 | AGGTTGGC | -0.205
69 | AATAACTC | -0.0405
70 | GGGCCGAA | 0.314
71 | AAGCTCGC | -0.0388
72 | CATTTGTA | -0.106
73 | GCTATAGC | -0.096
74 | CTTATCGA | -0.105
75 | CGAGCGCG | 0.235

Row | Sequence | PBM E-score
76 | CTGAAGTC | 0.0307
77 | ATCGGCAC | 0.34
78 | CGGTCTGC | -0.0321
79 | TCGGGACA | 0.408
80 | AGGCAGGA | -0.188
81 | TAGTCGCA | -0.0285
82 | ACAGTGCT | -0.181
83 | GTCGGAAA | 0.453
84 | ACTCCAAA | -0.0951
85 | AATGTGGA | -0.0863
86 | CAGGGAGA | -0.266
87 | AACTTCGG | 0.408
88 | GACTCGCA | -0.0572
89 | CATTCAAA | 0.048
90 | GTTTAGAA | -0.0425
91 | AGCCCGAA | 0.264
92 | ATTTCGGC | 0.371
93 | CGGTGGTA | 0.0785
94 | AGCCGAAA | 0.425
95 | GTCGGCTA | 0.377
96 | GATCGTAA | -0.0241
97 | CAGAAAGC | -0.131
98 | CTCCGGAC | 0.285
99 | GGCGAGAC | -0.245
100 | ACCGAAAG | 0.231

Row | Sequence | PBM E-score
101 | CCTGGTCC | -0.116
102 | TGAGTGAA | -0.295
103 | GACGGAAC | 0.317
104 | CCCGCAGG | 0.115
105 | CCGACCTA | 0.296
106 | AGAGTGTA | -0.094
107 | GCACTTAC | 0.0807
108 | CTCGGCGA | 0.397
109 | CATAACCC | 0.051
110 | ATCGGGTG | 0.366
111 | CCCCCCTA | -0.178
112 | GTTCCCAA | -0.009
113 | ACCTCTAC | -0.0322
114 | CATCCGAA | 0.476
115 | CTTACCGA | 0.393
116 | ACGATTCC | 0.06
117 | TATCCGGA | 0.46
118 | CCCCGGGA | 0.307
119 | CCCTCGGC | 0.399
120 | GAGAAATA | 0.0451
121 | TCTCGGCA | 0.446
122 | AAGCCGCA | 0.167
123 | CACCTCCA | -0.167
124 | AGGAAGGA | -0.282
125 | CACCCGGC | 0.277

Row | Sequence | PBM E-score
126 | ACGAGTTC | -0.00258
127 | CGGAACCC | 0.359
128 | AAATGGGG | -0.344
129 | ACCCCGAA | 0.369
130 | AGGAACTG | -0.148
131 | CGGGTTTC | 0.277
132 | CCCCGACG | 0.277
133 | CCGTCGGA | 0.397
134 | AATCTCGG | 0.434
135 | CGTTCCTA | -0.00632
136 | AGAAGGAA | 0.0573
137 | ATATCCGG | 0.424
138 | ACTATCCG | 0.45
139 | AGATCGGG | 0.28
140 | ATGTGAGA | -0.03
141 | AGTTCCGA | 0.474
142 | ACTCCGTA | 0.0548
143 | CGGAAGGC | 0.373
144 | CACGGCAG | 0.137
145 | ATCCTCGG | 0.417
146 | ACGAGCGA | -0.402
147 | TCACCCAA | -0.112
148 | CACGGAGA | 0.14
149 | ACACCCGA | 0.445
150 | GACCGGAA | 0.316

Row | Sequence | PBM E-score
151 | TGCGAAAA | -0.0153
152 | AGTATCCG | 0.436
153 | GCCGAAGA | 0.362
154 | AATTTCGA | -0.152
155 | ACGACGGA | 0.22
156 | CGTACCGA | 0.334
157 | CGAGTCAA | -0.0247
158 | CCCGAAAC | 0.339
159 | CACTTGGA | -0.087
160 | GGGAACAA | 0.225
161 | CTGAGGTC | -0.243
162 | GTCCCCGA | 0.288
163 | CTCCGGGC | 0.131
164 | GCCGACGA | 0.285
165 | AATATTCC | 0.347
166 | AACGTTCG | 0.113
167 | GGTTCGAA | -0.0143
168 | AACTGAAA | -0.121
169 | AATGAAAG | -0.0359
170 | ACCATCCT | -0.249
171 | AGCCGTAT | 0.0974
172 | CGTCGGTA | 0.294

— the supplement of paper PMC3334620
